Test results taken from PubChem BioAssay (EPA / NIEHS).
Results filed as inconclusive are left out. The source made the active and inactive calls. How the source made its calls, unless noted: active means hit-call score of the fitted dose curve at least 0.9, where 1 is the maximum; inconclusive means response in the unintended direction; inactive means score below 0.9.

Legend:
[1] = TOX21_p53_BLA_p2_viability: Viability Assessment in the Tox21 HCT-116 p53 Agonism Beta-lactamase Assay, Phase 2 (AID 2283591);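 further: compound exposure lasted 16 h at 37 °C; actives lower the ATP signal meaning cytotoxicity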
Method in brief: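 HCT-116 p53-bla cells (4000/well) rested 5 h at 37C, then received compounds in DMSO (217-fold dilution) for 16 h at 37C, 5% CO2. After the CCF4 read, CellTiter-Glo was added; ATP luminescence was read after 30 min at room temperature.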

[2] = TOX21_p53_BLA_p3_viability: Viability Assessment in the Tox21 HCT-116 p53 Agonism Beta-lactamase Assay, Phase 3 (AID 2283593);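 further: cells exposed to compound for 16 h before reading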
Method in brief: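 HCT-116 cells (4000/well) rested 5 h at 37C, then got DMSO compounds by pin tool (217-fold dilution) for 16 h at 37C, 5% CO2. After the bla read, CellTiter-Glo was added and luminescence read at 30 min, room temperature.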

[3] = TOX21_p53_BLA_p4_viability: Viability Assessment in the Tox21 HCT-116 p53 Agonism Beta-lactamase Assay, Phase 4 (AID 2283597);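 further: hits lower the luminescence signal meaning cytotoxicity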
Method in brief: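 Cytotoxicity was inferred from loss of CellTiter-Glo luminescence. HCT116 cells had been dosed with compounds after 5 h plating, incubated 16 h at 37C and 5% CO2, and exposed to the CCF4-AM substrate for 2 h.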

[4] = biological target: Cellular tumor antigen p53 (Homo sapiens) (UniProt P04637); assay: TOX21_p53_BLA_p5_ratio: Tox21 HCT-116 p53 Agonism Beta-lactamase Assay, Ratio, Phase 5 (AID 2283599)
Cellular tumor antigen p53 (Homo sapiens), sequence (P04637 whole entry, looked up): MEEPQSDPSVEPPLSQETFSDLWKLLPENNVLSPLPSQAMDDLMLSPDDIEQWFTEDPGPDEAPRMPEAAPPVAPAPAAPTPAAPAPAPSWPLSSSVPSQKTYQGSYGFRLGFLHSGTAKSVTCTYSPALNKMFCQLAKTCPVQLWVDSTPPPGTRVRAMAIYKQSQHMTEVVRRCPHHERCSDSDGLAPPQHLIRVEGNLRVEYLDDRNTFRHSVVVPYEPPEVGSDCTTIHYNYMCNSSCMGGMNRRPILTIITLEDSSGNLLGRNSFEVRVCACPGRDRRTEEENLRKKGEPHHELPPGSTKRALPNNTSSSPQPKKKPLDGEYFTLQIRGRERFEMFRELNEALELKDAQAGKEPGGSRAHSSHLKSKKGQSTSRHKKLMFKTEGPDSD
Method in brief: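 HCT-116 cells carrying a p53-inducible beta-lactamase reporter were seeded at 4000 cells/well and dosed after 5 h with compound in DMSO (217-fold dilution). After 16 h at 37C, CCF4-AM substrate was added for 2 h, and the 460/530 nm emission ratio was scored as gain-of-signal versus DMSO.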

[5] = TOX21_p53_BLA_p5_viability: Viability Assessment in the Tox21 HCT-116 p53 Agonism Beta-lactamase Assay, Phase 5 (AID 2283600)
Method in brief: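 Luciferase-coupled ATP quantitation of cells treated for 16 h (37C, 5% CO2) with test chemicals delivered in DMSO via a 217-fold dilution; 4000 cells/well; reagent incubated 30 min at room temperature before luminescence reading.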

[6] = biological target: Cellular tumor antigen p53 (Homo sapiens) (UniProt P04637); assay: TOX21_p53_BLA_p3_ratio: Tox21 HCT-116 p53 Agonism Beta-lactamase Assay, Ratio, Phase 3 (AID 2283596)
Method in brief: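 Cells were seeded at 4000/well, rested 5 h at 37C, then dosed with DMSO compound solutions (217-fold dilution) for 16 h. CCF4-AM substrate was loaded for 2 h at room temperature, and the 460/530 nm emission ratio was fitted for gain of signal versus DMSO.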

[7] = biological target: Cellular tumor antigen p53 (Homo sapiens) (UniProt P04637); assay: TOX21_p53_BLA_p4_ratio: Tox21 HCT-116 p53 Agonism Beta-lactamase Assay, Ratio, Phase 4 (AID 2283601)
Method in brief: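 HCT116 cells carrying an inducible beta-lactamase reporter were plated at 4000 cells/well, rested 5 h, then exposed to compounds in DMSO (217-fold dilution) for 16 h at 37C. CCF4-AM substrate was loaded 2 h at room temperature; 460/530 nm emission ratio scored gain-of-signal versus DMSO.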

[8] = CCTE_Harrill_HTTr_Viability_MCF7: CCTE's 6-hour Cell Viability Assessment for the High-Throughput Transcriptomics (HTTr) Platform, in MCF-7 cells cultured in DMEM + 10% fetal bovine serum, Harrill Lab (AID 2284010; active means hit-call score of the fitted dose curve at least 0.9, where 1 is the maximum; inactive means score below 0.9)
Method in brief: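 Read-out is propidium iodide gain of signal by high-content imaging, reflecting membrane integrity loss. Measurements are taken 6 h after dosing, eight concentrations per chemical, with DMSO serving as baseline for bidirectional curve fitting.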

[9] = CCTE_Harrill_HTTr_Apoptosis_MCF7: CCTE's 6-hour Apoptosis Assessment for the High-Throughput Transcriptomics (HTTr) Platform, in MCF-7 cells cultured in DMEM + 10% fetal bovine serum, Harrill Lab (AID 2284011; active means hit-call score of the fitted dose curve at least 0.9, where 1 is the maximum; inactive means score below 0.9)
Method in brief: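 MCF-7 cells in DMEM + 10% fetal bovine serum were exposed to chemicals for 6 hours over an eight-point dilution series. Caspase-3/7 activation was imaged by high content imaging with CellEvent Caspase 3/7 Green; bidirectional fitting used DMSO as baseline.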

[10] = CCTE_Harrill_HTTr_CellCount_MCF7: CCTE's Cell Proliferation Assessment for the High-Throughput Transcriptomics (HTTr) Platform, Harrill Lab (AID 2284012);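 further: cells exposed to compound for six hours; intended direction is loss of nuclei count meaning fewer cells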
Method in brief: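 Cell count served as viability reporter: loss of Hoechst-stained nuclei, counted by high content imaging, marks decreased growth or survival. Exposure was 6 h in MCF-7 cells across eight concentrations, with DMSO as baseline.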

Measured: AC50

CC(=O)O[C@H]1C[C@H](O[C@H]2[C@@H](O)C[C@H](O[C@H]3[C@@H](O)C[C@H](OC4CC[C@@]5(C)[C@H](CC[C@@H]6[C@@H]5CC[C@]5(C)[C@@H](C7=CC(=O)OC7)CC[C@]65O)C4)O[C@@H]3C)O[C@@H]2C)O[C@H](C)[C@H]1O[C@@H]1O[C@H](CO)[C@@H](O)[C@H](O)[C@H]1O (some centres not stated)
inactive: [4]
active: [1] 0.0994 µM | [2] 0.0855 µM | [3] 0.137 µM | [5] 0.0749 µM

CNC(C)Cc1ccccc1OC (configuration not stated)
inactive: [1] | [2] | [6] | [3] | [5]

O=C(CCl)C(Cl)Cl
active: [3] 6.25 µM | [4] 29 µM | [7] 26.1 µM
inactive: [1] | [2] | [5]

O=[N+]([O-])c1cc(Cl)c(Cl)c(Cl)c1
inactive: [1] | [6] | [4] | [5]

CN(C)c1ccc(N(C)C)cc1
inactive: [1] | [6] | [3] | [4] | [7]

CC(C)C(Nc1ccc(C(F)(F)F)cc1Cl)C(=O)OC(C#N)c1cccc(Oc2ccccc2)c1 (configuration not stated)
inactive: [1] | [2] | [4] | [7]

CC=C(CC)C(=O)NC(N)=O
inactive: [1] | [2] | [3] | [5] | [7]

O=NN1CCCCC1
inactive: [1] | [6] | [3] | [4] | [5] | [7]

CC(Cl)(Cl)Cl
inactive: [1] | [2] | [4]

O=C(OCCN1CCCCC1)C(O)(c1ccccc1)c1ccccc1
inactive: [1] | [4] | [7]
active: [2] 42.4 µM

[Cl-].[Cl-].[Cl-].[Fe+3]
inactive: [1] | [2] | [5] | [8] | [9] | [10]

C[C@H](CN1CCOCC1)C(C(=O)N1CCCC1)(c1ccccc1)c1ccccc1
inactive: [1] | [3]

CN(C)C(=O)Oc1cc(OC(=O)N(C)C)cc(C(O)CNC(C)(C)C)c1 (configuration not stated)
inactive: [1] | [6] | [7]

O=[N+]([O-])c1ccccc1-c1ccccc1
inactive: [1] | [6] | [4] | [5]

CCCCC(=O)Cl
inactive: [1] | [6] | [3]

CCCCCCCCP(=O)(O)O
inactive: [1] | [6] | [7]

CCOC(=O)c1cn2nc(OP(=S)(OCC)OCC)cc2nc1C
inactive: [1] | [2] | [3] | [5] | [7]

CC(C)OS(C)(=O)=O
inactive: [1] | [2] | [4]

CC(=O)[C@H]1CC[C@H]2[C@@H]3CC[C@H]4C[C@H](O)CC[C@]4(C)[C@H]3C(=O)C[C@]12C
inactive: [1] | [3]

CCCCCON=O
inactive: [1] | [6] | [4]

COc1ccc(C=O)cc1O
inactive: [1] | [6] | [4] | [7]

C#CCOC(C(=O)OCCN(C)C)(c1ccccc1)c1ccccc1
inactive: [1] | [2] | [3] | [5] | [7]

CCCCCCCC(=O)Cl
inactive: [1] | [2] | [4] | [5] | [7]

COc1cc(CC(C)N)cc2c1OCO2 (configuration not stated)
inactive: [1] | [6] | [4] | [7]

CC(C)CCCCCOC(=O)c1ccccc1C(=O)OCCCCCC(C)C
inactive: [1] | [2] | [3] | [7]

O=C1NCN(c2ccccc2)C12CCN(CC1COc3ccccc3O1)CC2 (configuration not stated)
inactive: [1] | [2] | [5] | [7]

Nc1ccccc1Cl
inactive: [1] | [6] | [3]

O=[N+]([O-])c1ccc(Cl)c(Cl)c1Cl
inactive: [1] | [2] | [4] | [5]

CCC1(CC)C(=O)C=CNC1=O
inactive: [1] | [6] | [3] | [4] | [5]

CC(C)(C)C(=O)Cl
inactive: [1] | [6] | [4] | [5] | [7]

Cl
not listed: [4] | [6] | [7]
inactive: all other assays above

CN1CC[C@]23c4c5ccc(O)c4O[C@H]2[C@@H](O)CC[C@H]3[C@H]1C5
inactive: [1] | [6] | [3] | [4]

CCOc1ccc2c3c1O[C@H]1[C@@H](O)C=C[C@H]4[C@@H](C2)N(C)CC[C@@]341
inactive: [1] | [6] | [3]

CCCOC(=O)Cc1ccc(OCC(=O)N(CC)CC)c(OC)c1
inactive: [1] | [2] | [3] | [7]

C[C@H]1O[C@H](OC2[C@@H](O)[C@@H](O)C(O)[C@H](O)[C@H]2O)[C@@H](N)C[C@@H]1N=C(N)C(=O)O (some centres not stated)
inactive: [1] | [2] | [4]

C=CCOC(C)=O
inactive: [1] | [6] | [4] | [5] | [7]

CCCBr
inactive: [1] | [3] | [4]

Cc1cc(C)cc(C(=O)OC2C[C@H]3CC[C@@H](C2)N3C)c1 (some centres not stated)
inactive: [1] | [2] | [3] | [5] | [7]

O=C(NC(=O)c1ccccc1Cl)Nc1ccc(OC(F)(F)F)cc1
inactive: [1] | [2] | [4] | [5] | [7]

O=C(Cl)C(Cl)(Cl)Cl
inactive: [1] | [6] | [3] | [5] | [7]

Oc1ccc2c3c1O[C@H]1[C@@H](O)CC[C@@]4(O)[C@@H](C2)N(CC2CCC2)CC[C@]314
inactive: [1] | [6] | [3] | [5] | [7]

O=C(CCCN1CCC(n2c(=O)[nH]c3ccccc32)CC1)c1ccc(F)cc1
inactive: [1] | [2] | [3] | [7]
